From ChEMBL document CHEMBL3988442, “University of Dundee, Small-Polar-MMV Screening Library” (2021)
For some of these results: Entries with a potency or affinity are not part of this list.

Key:
Parameters in all cases: scale not given: direction of the effect not stated beside the values
[1] = target: Protein translocase subunit SecA (Escherichia coli (strain K12)) (UniProt P10408); assay: Assay to Identify E. coli SecA ATPase Inhibitors; assay type: functional; settings: 30 µM
[2] = target: T1, Ubiquitin-activating enzyme e1, putative (Leishmania donovani (strain BPK282A1)) (UniProt E9BSI1); assay: Leishmania donovani Ubiquitin Activating Enzyme (LdE1); assay type: functional; settings: 30 µM
T1 sequence (whole entry): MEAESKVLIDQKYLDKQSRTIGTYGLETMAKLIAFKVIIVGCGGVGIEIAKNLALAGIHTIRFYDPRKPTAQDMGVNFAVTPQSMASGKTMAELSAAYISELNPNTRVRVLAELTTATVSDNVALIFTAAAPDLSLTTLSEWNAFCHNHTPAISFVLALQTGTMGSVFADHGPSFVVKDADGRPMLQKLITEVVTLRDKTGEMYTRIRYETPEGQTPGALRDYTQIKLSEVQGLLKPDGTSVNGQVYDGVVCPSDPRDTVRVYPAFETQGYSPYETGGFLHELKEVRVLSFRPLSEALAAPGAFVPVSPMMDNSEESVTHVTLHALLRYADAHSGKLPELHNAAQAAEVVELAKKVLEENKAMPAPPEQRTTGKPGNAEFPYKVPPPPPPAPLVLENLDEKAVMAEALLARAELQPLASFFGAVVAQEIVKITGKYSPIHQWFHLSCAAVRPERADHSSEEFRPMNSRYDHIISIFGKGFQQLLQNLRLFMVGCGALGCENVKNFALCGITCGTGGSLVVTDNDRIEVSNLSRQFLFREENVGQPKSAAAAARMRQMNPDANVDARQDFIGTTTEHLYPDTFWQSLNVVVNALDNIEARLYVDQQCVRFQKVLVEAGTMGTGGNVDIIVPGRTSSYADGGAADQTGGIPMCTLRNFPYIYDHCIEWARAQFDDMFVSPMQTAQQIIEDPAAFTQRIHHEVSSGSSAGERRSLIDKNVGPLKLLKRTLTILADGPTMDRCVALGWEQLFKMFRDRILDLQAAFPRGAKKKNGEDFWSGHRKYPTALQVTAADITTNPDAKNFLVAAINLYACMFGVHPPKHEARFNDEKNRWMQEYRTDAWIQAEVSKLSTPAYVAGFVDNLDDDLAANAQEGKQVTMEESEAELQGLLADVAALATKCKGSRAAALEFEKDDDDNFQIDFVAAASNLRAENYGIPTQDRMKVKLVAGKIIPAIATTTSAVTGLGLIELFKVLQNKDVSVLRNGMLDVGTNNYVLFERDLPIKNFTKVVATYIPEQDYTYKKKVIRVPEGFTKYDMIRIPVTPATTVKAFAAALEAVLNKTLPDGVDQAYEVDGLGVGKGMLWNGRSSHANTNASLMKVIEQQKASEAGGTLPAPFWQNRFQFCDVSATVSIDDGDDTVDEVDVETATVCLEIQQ

[3] = target: AMP-activated protein kinase, AMPK (Homo sapiens) (UniProt P54646+O43741+P54619+Q9UGJ0+Q9Y478+Q13131+Q9UGI9); assay: AMP-dependent Kinase enzyme assay. An in vitro enzyme assay that detects ADP turnover that is directly proportional to AMPK activity. This uses naive AMPK that is activated during the assay with MK-8722; assay type: functional; settings: 30 µM
[4] = target: Sialic acid-binding Ig-like lectin 9 (Homo sapiens) (UniProt Q9Y336); assay: Hs-Siglec9 ALPHAscreen SOP 20170721; settings: 10 µM
Sequence of Sialic acid-binding Ig-like lectin 9 (Homo sapiens) (Q9Y336 whole entry): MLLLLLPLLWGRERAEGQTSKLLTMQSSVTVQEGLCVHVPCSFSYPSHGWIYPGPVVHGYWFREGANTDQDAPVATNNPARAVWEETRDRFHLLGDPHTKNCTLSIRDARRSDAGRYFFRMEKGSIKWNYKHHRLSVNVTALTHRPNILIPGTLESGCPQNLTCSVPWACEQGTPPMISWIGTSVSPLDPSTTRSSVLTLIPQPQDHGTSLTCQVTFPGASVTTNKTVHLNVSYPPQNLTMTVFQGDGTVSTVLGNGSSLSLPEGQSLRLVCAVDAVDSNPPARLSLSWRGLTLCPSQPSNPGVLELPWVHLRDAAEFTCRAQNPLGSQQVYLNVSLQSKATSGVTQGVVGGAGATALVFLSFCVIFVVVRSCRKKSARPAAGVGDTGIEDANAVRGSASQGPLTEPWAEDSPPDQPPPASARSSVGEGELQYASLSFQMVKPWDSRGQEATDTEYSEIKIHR

Trypanosoma cruzi = assay: Trypanosoma cruzi phosphomannomutase and mannose-1-phosphate guanylyltransferase assay; assay type: functional; settings: 10 µM
[5] = target: T2, Arginase-2, mitochondrial (Homo sapiens) (UniProt P78540); assay: in vitro enzyme assay to detect the production of urea directly proportional to the activity of Arginase II; assay type: functional; settings: 33.3 µM; also: in the data most compounds retested in dose-response had high values
T2 sequence (whole entry): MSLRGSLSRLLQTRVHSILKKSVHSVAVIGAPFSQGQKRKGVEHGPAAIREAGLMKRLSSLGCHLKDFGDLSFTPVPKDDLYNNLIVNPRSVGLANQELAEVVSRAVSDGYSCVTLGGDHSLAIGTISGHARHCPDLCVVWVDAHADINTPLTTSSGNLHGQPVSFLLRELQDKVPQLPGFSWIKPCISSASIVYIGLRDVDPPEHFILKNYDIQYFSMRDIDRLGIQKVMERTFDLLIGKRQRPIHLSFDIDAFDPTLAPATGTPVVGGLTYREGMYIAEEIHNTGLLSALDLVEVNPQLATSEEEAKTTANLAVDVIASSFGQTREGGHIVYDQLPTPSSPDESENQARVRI

[6] = target: T3, Proteasome subunit beta (Trypanosoma cruzi) (UniProt O96673); assay: Trypanosoma cruzi proteasome chymotrypsin-like activity (TcProtChymo) assay.; also: in the data most compounds retested in dose-response had high values; assay type: functional; settings: 9.37 µM
T3 sequence (whole entry): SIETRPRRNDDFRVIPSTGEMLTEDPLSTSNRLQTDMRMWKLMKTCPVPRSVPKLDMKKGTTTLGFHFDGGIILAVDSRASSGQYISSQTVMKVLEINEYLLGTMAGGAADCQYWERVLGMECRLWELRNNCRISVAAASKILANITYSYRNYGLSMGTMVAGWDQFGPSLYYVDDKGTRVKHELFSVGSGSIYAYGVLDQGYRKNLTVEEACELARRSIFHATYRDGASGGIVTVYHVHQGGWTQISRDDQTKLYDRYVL

Homo sapiens = species on record: Homo sapiens; assay: To identify inhibition of the IFN signalling (Jak-Stat) pathway via expression of an eGFP reporter gene under the control of an IFN-stimulated response element (ISRE) containing MxA promoter.; assay type: functional; settings: 30 µM
[7] = target: T4, Tyrosyl-tRNA synthetase, putative (Trypanosoma cruzi (strain CL Brener)) (UniProt Q4DSP6); assay: Trypanosoma cruzi tyrosyl tRNA synthetase (TcYRS) _High Tyrosine SOP; assay type: functional; settings: 30 µM; also: in the data most compounds retested in dose-response had high values
T4 sequence (whole entry): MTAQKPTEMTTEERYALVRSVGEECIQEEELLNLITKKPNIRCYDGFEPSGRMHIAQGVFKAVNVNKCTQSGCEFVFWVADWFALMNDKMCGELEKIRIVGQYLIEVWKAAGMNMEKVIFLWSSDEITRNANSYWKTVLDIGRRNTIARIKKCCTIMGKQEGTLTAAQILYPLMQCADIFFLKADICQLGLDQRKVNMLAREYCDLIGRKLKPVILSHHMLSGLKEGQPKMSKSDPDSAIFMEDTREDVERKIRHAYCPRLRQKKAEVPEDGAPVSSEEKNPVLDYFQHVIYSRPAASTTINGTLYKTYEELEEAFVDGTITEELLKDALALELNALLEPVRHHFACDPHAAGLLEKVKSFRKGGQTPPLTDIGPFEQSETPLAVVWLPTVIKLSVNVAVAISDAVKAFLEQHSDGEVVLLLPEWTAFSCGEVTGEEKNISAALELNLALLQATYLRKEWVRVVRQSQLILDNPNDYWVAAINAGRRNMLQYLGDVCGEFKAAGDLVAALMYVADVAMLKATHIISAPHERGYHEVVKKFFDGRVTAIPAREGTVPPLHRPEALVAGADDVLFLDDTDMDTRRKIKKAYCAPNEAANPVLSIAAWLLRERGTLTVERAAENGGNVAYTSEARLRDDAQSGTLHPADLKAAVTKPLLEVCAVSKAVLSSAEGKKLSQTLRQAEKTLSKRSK

[8] = target: T4, Tyrosyl-tRNA synthetase, putative (Trypanosoma cruzi (strain CL Brener)); assay: Trypanosoma cruzi tyrosyl tRNA synthetase (TcYRS) SOP; assay type: functional; settings: 30 µM
[9] = target: Chromo domain-containing protein 1 (Saccharomyces cerevisiae (strain ATCC 204508 / S288c) (Baker's yeast)) (UniProt P32657); assay: ScCHD-1 Enzyme Inhibition Assay; assay type: functional; settings: 30 µM; also: in the data most compounds retested in dose-response had high values
Sequence of Chromo domain-containing protein 1 (Saccharomyces cerevisiae (strain ATCC 204508 / S288c) (Baker's yeast)) (P32657 whole entry, the tested form may be a part): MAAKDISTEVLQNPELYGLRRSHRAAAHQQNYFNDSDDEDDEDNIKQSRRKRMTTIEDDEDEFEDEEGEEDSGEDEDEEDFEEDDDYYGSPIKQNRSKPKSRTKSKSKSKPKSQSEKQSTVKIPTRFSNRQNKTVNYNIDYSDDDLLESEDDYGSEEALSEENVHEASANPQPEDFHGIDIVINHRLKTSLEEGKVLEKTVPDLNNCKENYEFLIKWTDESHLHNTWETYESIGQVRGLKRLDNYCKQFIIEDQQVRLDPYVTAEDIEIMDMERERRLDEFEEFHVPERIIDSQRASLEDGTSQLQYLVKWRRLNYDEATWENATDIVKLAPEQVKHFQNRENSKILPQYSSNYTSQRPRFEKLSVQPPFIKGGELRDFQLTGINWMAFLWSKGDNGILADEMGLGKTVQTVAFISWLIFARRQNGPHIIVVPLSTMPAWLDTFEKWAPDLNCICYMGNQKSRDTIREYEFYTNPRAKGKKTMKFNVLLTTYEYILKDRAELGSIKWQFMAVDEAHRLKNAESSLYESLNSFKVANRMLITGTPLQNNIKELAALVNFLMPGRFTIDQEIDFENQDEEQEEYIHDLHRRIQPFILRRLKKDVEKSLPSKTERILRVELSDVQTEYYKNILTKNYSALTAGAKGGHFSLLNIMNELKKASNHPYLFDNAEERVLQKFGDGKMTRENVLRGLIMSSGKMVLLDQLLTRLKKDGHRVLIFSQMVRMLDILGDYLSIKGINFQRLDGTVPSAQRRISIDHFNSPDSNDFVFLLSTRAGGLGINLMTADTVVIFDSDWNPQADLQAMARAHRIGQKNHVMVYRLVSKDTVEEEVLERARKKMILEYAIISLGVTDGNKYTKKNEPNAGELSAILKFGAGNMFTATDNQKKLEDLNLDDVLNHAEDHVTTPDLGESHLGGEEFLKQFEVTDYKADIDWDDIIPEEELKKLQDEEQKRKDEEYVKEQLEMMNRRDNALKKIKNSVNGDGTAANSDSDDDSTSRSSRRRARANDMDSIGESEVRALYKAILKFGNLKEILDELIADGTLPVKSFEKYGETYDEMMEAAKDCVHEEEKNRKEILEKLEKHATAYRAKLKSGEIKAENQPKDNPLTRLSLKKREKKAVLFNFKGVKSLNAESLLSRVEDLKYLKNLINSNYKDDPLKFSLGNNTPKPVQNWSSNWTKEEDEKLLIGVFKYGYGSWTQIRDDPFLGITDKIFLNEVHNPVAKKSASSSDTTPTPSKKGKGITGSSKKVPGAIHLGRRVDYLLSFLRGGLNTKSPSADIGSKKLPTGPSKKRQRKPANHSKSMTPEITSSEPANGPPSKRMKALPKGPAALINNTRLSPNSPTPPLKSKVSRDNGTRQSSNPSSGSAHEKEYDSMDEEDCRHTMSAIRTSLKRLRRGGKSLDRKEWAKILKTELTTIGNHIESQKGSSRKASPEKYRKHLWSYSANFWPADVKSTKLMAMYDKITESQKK

Sequence of Protein translocase subunit SecA (Escherichia coli (strain K12)) (P10408 whole entry): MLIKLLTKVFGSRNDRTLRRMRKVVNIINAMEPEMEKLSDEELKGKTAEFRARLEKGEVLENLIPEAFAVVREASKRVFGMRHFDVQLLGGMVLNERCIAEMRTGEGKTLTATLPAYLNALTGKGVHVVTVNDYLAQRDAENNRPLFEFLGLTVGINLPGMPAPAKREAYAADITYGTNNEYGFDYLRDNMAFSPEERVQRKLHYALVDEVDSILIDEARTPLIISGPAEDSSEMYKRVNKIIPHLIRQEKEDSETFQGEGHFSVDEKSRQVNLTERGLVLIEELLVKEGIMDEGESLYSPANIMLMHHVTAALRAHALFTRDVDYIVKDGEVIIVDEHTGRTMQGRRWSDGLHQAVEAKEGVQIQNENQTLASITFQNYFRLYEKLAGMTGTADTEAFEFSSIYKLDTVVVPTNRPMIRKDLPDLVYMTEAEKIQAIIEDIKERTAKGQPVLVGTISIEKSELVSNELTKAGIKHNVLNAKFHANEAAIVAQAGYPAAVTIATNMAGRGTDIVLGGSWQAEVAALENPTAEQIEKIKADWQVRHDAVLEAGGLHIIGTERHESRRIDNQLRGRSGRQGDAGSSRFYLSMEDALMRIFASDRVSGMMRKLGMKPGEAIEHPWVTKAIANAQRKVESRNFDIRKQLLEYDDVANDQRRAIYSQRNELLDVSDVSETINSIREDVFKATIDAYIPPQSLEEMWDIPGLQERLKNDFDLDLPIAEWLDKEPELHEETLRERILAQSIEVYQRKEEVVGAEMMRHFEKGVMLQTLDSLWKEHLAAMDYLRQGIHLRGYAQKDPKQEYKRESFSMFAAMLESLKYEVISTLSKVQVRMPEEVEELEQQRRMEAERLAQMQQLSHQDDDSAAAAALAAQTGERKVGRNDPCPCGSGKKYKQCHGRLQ

| SMILES | Percent Effect [1] [%] | Percent Effect [2] [%] | Percent Effect [3] [%] | Percent Effect [4] [%] | Percent Effect (Trypanosoma cruzi) [%] | Percent Effect [5] [%] | Percent Effect [6] [%] | Percent Effect (Homo sapiens) [%] | Percent Effect [7] [%] | Percent Effect [8] [%] | Percent Effect [9] [%] |
| --- | --- | --- | --- | --- | --- | --- | --- | --- | --- | --- | --- |
| CCn1cc(NC(=O)C2CCN(CC(=O)N3CCOCC3)CC2)cn1 | -3.94 | 10.5 | -3.09 | 3.27 | -4.01 | 1.8 | 3.98 | 3.5 | 2.46 | 11.1 | 4.1 |
| O=c1nc(SCc2ccncc2)c2c(n1CCO)CCCC2 | -0.843 | 16.4 | -2.68 | 11.4 | 3.92 | 19.6 | 21.8 | 19.8 | 3.23 | 7.5 | -7.55 |
| COCc1nc(N(C)C)ncc1C(=O)Nc1ccn(C)n1 | -6.73 | 12 | -5.52 | 4.28 | 1.38 | -7.22 | 5.36 | 0.526 | 4.23 | 10.3 | -10.2 |
| CCn1ncc2c1CCCC2NCc1ccc(OC)c(C)c1 (configuration not stated) | -7.95 | 12.7 | -10.6 | 11.1 | 7.08 | -3.42 | 1.23 | 0.115 | 4.43 | 16.5 | -6.17 |
| c1nc(N2CCCCC2Cn2cncn2)c2ccsc2n1 (configuration not stated) | -6.19 | 16 | -6.98 | 35.1 | 11.6 | 25.5 | 9.59 | 16.8 | 3.83 | 13.6 | -9.92 |
| Cc1ccc(CN2CCCC3(CCN(S(C)(=O)=O)C3)C2)o1 (configuration not stated) | -3.67 | 8 | 11.7 | 5.08 | -1.97 | -4.43 | 3.96 | 15.2 | 6.38 | 14.1 | -3.22 |
| Cc1ccc(NC(=O)N2CCN(Cc3noc(C4CC4)n3)CC2)cc1 | -10.7 | -1.27 | 5.38 | -5.9 | -3.38 | -4.09 | 10.1 | 10.8 | -1.04 | -5.06 | -24.6 |
| Cc1ccc2c(c1)C1(CC2)CCN(c2nncs2)CC1 | -0.497 | 0 | 5.45 | 1.98 | 1.59 | 3.59 | 7.28 | 20.4 | 6.25 | 11.1 | 5.12 |
| Cc1ncc(-c2nc3cc(S(=O)(=O)N4CCCC4)ccc3n2C)cn1 | -5.62 | 5.48 | 12.1 | -7.83 | 0 | 6.36 | 2.13 | 14.1 | 6.45 | 15 | -1.23 |
| Cc1nc(CN2C[C@@H]3CN(C(=O)c4ccnnc4)C[C@@H]3C2=O)cs1 | -4.78 | 5.41 | 6.23 | 4.54 | -0.684 | 2.23 | 11.6 | -22.8 | 3.24 | 7.69 | 4.63 |
| Cc1ccc(CN2CCC3(C2)C(=O)N(CC(C)C)c2ccccc23)s1 (configuration not stated) | -1.13 | -16.2 | -0.146 | 1.8 | -6.25 | 3.75 | 7.02 | 7.39 | 10.9 | 13.4 | -7.96 |
| Cc1nc(C)n(CC2CCCCN2CC(=O)Nc2ccncc2)n1 (configuration not stated) | 1.21 | 23.4 | -4.4 | -2.19 | -9.74 | 3.56 | 8.11 | 27.5 | 5.83 | -2.44 | -9.59 |
| Cn1cnc(S(=O)(=O)N2CCN(Cc3ccco3)CC2)c1Cl | -3.16 | 4.17 | -1.11 | 4.71 | 0.291 | 0 | 4.74 | 8.03 | -17.9 | 5.13 | -0.35 |
| CSCCC1c2nc[nH]c2CCN1Cc1ccnc2ccccc12 (configuration not stated) | -3.26 | 10.7 | -26.6 | 14.2 | 4.38 | 5.73 | 25.5 | 10.9 | 9.29 | 6.17 | -4.91 |
| Cc1ccc(C)c(OC2CCN(C(=O)c3ccc(C)[nH]c3=O)CC2)c1 | -3.58 | 15.8 | -5.18 | 6.14 | 8.84 | 1.53 | 10.9 | 11.6 | 5.39 | 12.2 | -11.4 |
| Cc1cncc(C(=O)N2CCCC(C(=O)CCc3ccccc3)C2)c1 (configuration not stated) | 3.06 | 2.74 | 1.42 | 1.76 | -5.88 | 4.54 | 19.2 | 14.7 | 4.3 | 15 | -12.2 |
| Cc1ncsc1C(=O)NCCSCCCO | 1.26 | 16.2 | -5.95 | -2.14 | 1.02 | -1.29 | 15.4 | -0.639 | 4.95 | 15.8 | -4.16 |
